In PubChem BioAssay (NCATS):
Results filed as inconclusive are left out. Entries that show only a call come without a potency. The source made the active and inactive calls. The call rests on the fitted dose curve; in most records, active means well fitted curve in the direction sought with a large enough effect; inconclusive means small, poorly fitted or top-dose-only effect, or another doubt; inactive means no such curve, though single readings can be large; an effect the other way counts as inactive or inconclusive.

Legend:
[1] = qHTS of pediatric cancer cell lines to identify multiple opportunities for drug repurposing: Primary screen for MG 63 (6-TG R) cells (AID 1347105); further: nearly all actives have a fitted effect of over 50% in size
Summary of the method: (§1)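 Following a 5-hour attachment period, cells at 500-1,000/well received compounds and were cultured for 48 hours. CellTiter-Glo was added and luminescence read to estimate viable, metabolically active cells.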

[2] = qHTS of pediatric cancer cell lines to identify multiple opportunities for drug repurposing: Primary screen for control Hh wild type fibroblast cells (AID 1347106); further: nearly all actives have a fitted effect of over 55% in size
Summary of the method: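 Cells (500-1,000/well) in growth media were settled 5 h at 37 degrees C, then given compounds for 48 h. Viability was read as CellTiter-Glo luminescence. Primary runs used MIPE at 11 points (0.78 nM-46 µM) and NPC at 8 points (0.59 nM-46 µM); follow-ups used 11 points.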

[3] = qHTS of pediatric cancer cell lines to identify multiple opportunities for drug repurposing: Primary screen for Rh30 cells (AID 1347107); further: nearly all actives have a fitted effect of over 75% in size
Summary of the method: (§2)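 Viability after 48 h compound treatment at 37C, 500-1,000 cells/well, read as ATP luminescence with CellTiter-Glo. Primary screens used 11-point (MIPE, 0.78 nM-46 µM) or 8-point (NPC, 0.59 nM-46 µM) final concentrations; follow-up screens used 11-point dilutions.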

[4] = qHTS of pediatric cancer cell lines to identify multiple opportunities for drug repurposing: Primary screen for Rh41 cells (AID 1347108); further: nearly all actives have a fitted effect of over 70% in size
Summary of the method: as §1

[5] = qHTS of pediatric cancer cell lines to identify multiple opportunities for drug repurposing: Confirmatory screen for A673 cells (AID 1347110); further: nearly all actives have a fitted effect of over 65% in size
Summary of the method: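 Forty-eight-hour viability assay. Follow-up compounds ran at 11-point dilutions; positive control bortezomib at 2.3 uM final, neutral control DMSO.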

[6] = qHTS of pediatric cancer cell lines to identify multiple opportunities for drug repurposing: Confirmatory screen for SK-N-MC cells (AID 1347111);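 further: cells exposed to compound for 48 h before the readout; nearly all actives have a fitted effect of over 70% in size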
Summary of the method: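 SK-N-MC cells at 500-1,000 cells/well in growth media were pre-incubated 5 h, then exposed to compounds at 11-point dilutions for 48 h at 37 degrees C, 5% CO2. Viability was read as CellTiter-Glo luminescence.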

[7] = qHTS of pediatric cancer cell lines to identify multiple opportunities for drug repurposing: Confirmatory screen for DAOY cells (AID 1347114); further: nearly all actives have a fitted effect of over 65% in size
Summary of the method: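 Viability measured as metabolically active cells via CellTiter-Glo luminescence following 48 hours of compound exposure, 11-point dilutions in confirmatory testing. 500-1,000 cells/well plated 5 hours before dosing; controls were DMSO and 2.3 µM bortezomib.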

[8] = qHTS of pediatric cancer cell lines to identify multiple opportunities for drug repurposing: Confirmatory screen for NB1643 cells (AID 1347109); further: nearly all actives have a fitted effect of over 45% in size
Summary of the method: as §2

[9] = qHTS of pediatric cancer cell lines to identify multiple opportunities for drug repurposing: Confirmatory screen for BT-12 cells (AID 1347112); further: nearly all actives have a fitted effect of over 55% in size
Summary of the method: as §2
Potency means the concentration at half of the fitted maximal effect.

For `Nc1ccc(S(=O)(=O)Nc2ncccn2)cc1`, the Potency [1] was “inactive”, the Potency [2] was “inactive” and the Potency [3] was “inactive”. The Potency [4] was “inactive”.
In the case of `CC(=O)OCCN1C(=O)c2c(C)nc3ccc(S(=O)(=O)N4CCOCC4)cc3c2C1=O`, the Potency [1] was “inactive”, the Potency [2] was “inactive” and the Potency [3] was “inactive”. The Potency [4] was “inactive”.
In the case of `O=C(O)CO.[NH2-].[NH2-].[Pt+2]`, the Potency [1] was “inactive”, the Potency [2] was “inactive” and the Potency [3] was “inactive”. For the same molecule, the Potency [4] was “inactive”.
With `Nc1ccccc1NC(=O)c1ccc(CNc2nccc(-c3cccnc3)n2)cc1` the Potency [1] was 3.72 µM (active), the Potency [2] was 14.8 µM (active) and the Potency [3] was “inactive”. The Potency [4] was 1.18 µM (active), the Potency [5] was 2.61 µM (active) and the Potency [6] was “inactive”. For the same molecule, the Potency [7] was 2.93 µM (active).
In the case of `COc1ccc(-n2nc(C(N)=O)c3c2C(=O)N(c2ccc(N4CCCCC4=O)cc2)CC3)cc1`, the Potency [1] was “inactive”, the Potency [2] was “inactive” and the Potency [3] was “inactive”. For the same molecule, the Potency [4] was “inactive”, the Potency [8] was “inactive” and the Potency [5] was “inactive”. For the same molecule, the Potency [9] was “inactive”.
With `Cc1ccc(NC(=O)C2(c3ccc4c(c3)OC(F)(F)O4)CC2)nc1-c1cccc(C(=O)O)c1` the Potency [1] was 0.148 µM (active), the Potency [2] was 11.8 µM (active) and the Potency [3] was “inactive”. For the same molecule, the Potency [4] was 0.296 µM (active), the Potency [8] was “inactive” and the Potency [5] was “inactive”. The Potency [6] was “inactive” and the Potency [9] was 10.4 µM (active).
In the case of `CC(NCc1ccc2c(c1)nc(NC(=O)c1ccc(-c3cn[nH]c3)s1)n2CC(C)(C)O)C(C)(C)C` (stereo not given), the Potency [1] was 2.35 µM (active), the Potency [2] was 2.35 µM (active) and the Potency [3] was 14.8 µM (active). The Potency [4] was 0.743 µM (active), the Potency [8] was 293 nM (active) and the Potency [5] was 0.827 µM (active). The Potency [9] was 0.928 µM (active) and the Potency [7] was 1.47 µM (active).
With `Cc1cc(Nc2cc(N3CCN(C)CC3)nc(Sc3ccc(NC(=O)C4CC4)cc3)n2)n[nH]1` the Potency [1] was 18.7 µM (active), the Potency [2] was “inactive” and the Potency [3] was 18.7 µM (active). For the same molecule, the Potency [4] was 11.8 µM (active), the Potency [8] was 4140 nM (active) and the Potency [5] was 13.1 µM (active). The Potency [6] was 131 nM (active) and the Potency [7] was 5.22 µM (active).
